The record followed here is PubChem BioAssay (NCATS).

“And” between values parts separate entries of the source, which are not always exact repeats. Equal values may be shown once. Inconclusive results are not listed. Values without a mark were called inactive. The source made the active and inactive calls. The call rests on the fitted dose curve; in most records, active means well fitted inhibition curve with a large enough effect; inconclusive means small, poorly fitted or top-dose-only effect; inactive means flat fitted curve, though single readings scatter.

One test has as its system CRL-7250. Kind of test: Cytotoxic Profiling of Annotated Libraries Using Quantitative High-Throughput Screening (AID 1296008). On max response: on the % scale 0 is the no-effect control and ±100 the full control effect. Conditions: Five cell lines viability, CellTiter-Glo ATP luminescence, 48-72 h; max response: stronger effect = lower value. Put shortly: (§1)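 Compounds were pin-transferred onto cells and incubated 48 or 72 hr at 37 degree Celsius, 95% humidity. CellTiter-Glo was added, plates sat 10 min at room temperature, then ATP-coupled luminescence was imaged as the viability read-out.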
In general terms: In ATP-based viability assays light output follows the ATP content of the culture.

The subject of the next test is HEK293. Described as above. The note with it: Five cell lines viability, CellTiter-Glo ATP luminescence, 48-72 h; max response: stronger effect = lower value. The gist of the method: as §1
Another test has as its system HaCat. Described as above. Conditions: Five cell lines viability, CellTiter-Glo ATP luminescence, 48-72 h; max response: stronger effect = lower value. The gist of the method: as §1
A further test deals with KB-3-1. Described as above. Conditions: Five cell lines viability, CellTiter-Glo ATP luminescence, 48-72 h; max response: stronger effect = lower value. The gist of the method: as §1
The next test relates to GB4. Kind of test: qHTS profiling for inhibitors of Plasmodium falciparum proliferation (AID 504749). Conditions: P. falciparum in erythrocytes, SYBR Green DNA, 72 h; series mostly up to 28.7 µM. The gist of the method: (§2)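 Fluorescence of SYBR Green-bound parasite DNA, read at 485/535 nm, served as the growth measure. Infected erythrocytes were cultured with compound 72 h; artemisinin (0.29 uM) and DMSO wells defined the normalization range.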
On the technique in general: Quantitative high-throughput screening tests each substance at several concentrations.

Another test concerns HB3. The description is as above. The note with it: P. falciparum in erythrocytes, SYBR Green DNA, 72 h; series mostly up to 28.7 µM. Put shortly:
as §2

A further test has as its system ICS. Described as above. Conditions: P. falciparum in erythrocytes, SYBR Green DNA, 72 h; series mostly up to 28.7 µM. Put shortly: as §2
Another test concerns JCK. The test is described as above. Conditions: P. falciparum in erythrocytes, SYBR Green DNA, 72 h; series mostly up to 28.7 µM. The gist of the method: as §2
Another test deals with N140. Described as above. The note with it: P. falciparum in erythrocytes, SYBR Green DNA, 72 h; series mostly up to 28.7 µM. The gist of the method:
as §2

The subject of another test is P93_24. The test is described as above. Conditions: P. falciparum in erythrocytes, SYBR Green DNA, 72 h; series mostly up to 28.7 µM. Put shortly: as §2
A further test concerns P94_40. The test is described as above. Conditions: P. falciparum in erythrocytes, SYBR Green DNA, 72 h; series mostly up to 28.7 µM. Put shortly: as §2
The subject of another test is PAD. Described as above. The note with it: P. falciparum in erythrocytes, SYBR Green DNA, 72 h; series mostly up to 28.7 µM. Put shortly:
as §2

Another test relates to PC15. Described as above. The note with it: P. falciparum in erythrocytes, SYBR Green DNA, 72 h; series mostly up to 28.7 µM. The gist of the method:
as §2

For the next test, the system named is PC26. The test is described as above. Conditions: P. falciparum in erythrocytes, SYBR Green DNA, 72 h; series mostly up to 28.7 µM. The gist of the method:
as §2

In the next test the test system is PC49. Described as above. The note with it: P. falciparum in erythrocytes, SYBR Green DNA, 72 h; series mostly up to 28.7 µM. The gist of the method: as §2
A further test deals with SC27B. Described as above. The note with it: P. falciparum in erythrocytes, SYBR Green DNA, 72 h; series mostly up to 28.7 µM. Put shortly:
as §2

A further test has as its system TAB109. Described as above. Conditions: P. falciparum in erythrocytes, SYBR Green DNA, 72 h; series mostly up to 28.7 µM. The gist of the method: as §2
The next test deals with TAB113. Described as above. Conditions: P. falciparum in erythrocytes, SYBR Green DNA, 72 h; series mostly up to 28.7 µM. The gist of the method:
as §2

A further test has as its system TAB165. The test is described as above. The note with it: P. falciparum in erythrocytes, SYBR Green DNA, 72 h; series mostly up to 28.7 µM. Put shortly: as §2
The next test relates to W2. Described as above. Conditions: P. falciparum in erythrocytes, SYBR Green DNA, 72 h; series mostly up to 28.7 µM. Put shortly: as §2
Further: nearly all actives have a fitted effect of over 60% in size.
Potency means the concentration at half of the fitted maximal effect.

As for `CCCC[N+]1(C)[C@H]2CC(OC(=O)[C@H](CO)c3ccccc3)C[C@H]1[C@H]1O[C@H]12` (some centres not stated), the max response in the test on CRL-7250 is -3.26%; in the test with HEK293, -1.83%; in the test with KB-3-1 it was -2.74%. Besides, the molecule was classed as inactive in the test on HaCat.

For the molecule `COc1ccc2c(c[n+](C)c3c4cc5c(cc4ccc23)OCO5)c1OC`, the values for the Potency in the test with CRL-7250, with HEK293 and with KB-3-1 were 16.6 µM (active), 2.96 µM (active) and 26.4 µM (active), respectively.

For `C1CCC(NC2CCCCC2)CC1`, the Potency entry in the test on GB4, with HB3, in the test with ICS, in the test on JCK, in the test on N140 and in the test on P93_24 was “inactive” in each case. In addition, the Potency entry in the test with P94_40, with PAD, with PC15, in the test with PC26, in the test on PC49 and in the test with SC27B was “inactive” in each case. In addition, the Potency entry with TAB109, in the test with TAB113, in the test on TAB165 and in the test with W2 was “inactive” in each case. In the test with CRL-7250, the molecule was called inactive. The max response in the test with HEK293 was 2.36%; with HaCat it was 3.35%; in the test on KB-3-1, 6.25%.

On to `O=C1C=CC[C@@H]2[C@H]3CCCN4CCC[C@@H](CN12)[C@@H]34`, for which the max response with CRL-7250 is -6.72% and -5.8%; with HaCat, -19.8% and -9.45%; in the test on KB-3-1, 5.89%. In the test on HEK293, the molecule was called inactive.

Take `O=C(O)COc1ccccc1`: the Potency entry in the test on GB4, in the test on HB3, with ICS, in the test with JCK, in the test with N140 and in the test with P93_24 was “inactive” each time. Moreover, the Potency result with P94_40, in the test on PAD, in the test with PC15, in the test on PC26, in the test with PC49 and with SC27B was “inactive” each time. Also, the Potency result in the test on TAB109, with TAB113, in the test with TAB165 and with W2 was “inactive” each time. In addition, the max response with CRL-7250 was 4.33%; in the test on HEK293 it was 2.38%; in the test with KB-3-1, -13.1%. In addition, the outcome in the test with HaCat was inactive.

Turning to `CS(=O)(=O)c1ccc(C(=O)C2C(=O)CCCC2=O)c([N+](=O)[O-])c1`, the max response in the test with CRL-7250 is -5.31%; in the test on HEK293, -9.25%; in the test on KB-3-1, -20.3%.

Consider `NC1CC1c1ccccc1` (configuration not stated), for which the figures for the max response in the test with CRL-7250, in the test with HaCat and in the test on KB-3-1 were -3.17%, -2.49% and 5.36%, respectively. Moreover, the molecule was classed as inactive with HEK293.

With `CN(C)[C@@H]1C(=O)C(C(N)=O)=C(O)[C@@]2(O)C(=O)C3=C(O)c4c(O)cccc4[C@@](C)(O)[C@H]3[C@H](O)[C@@H]12`, the Potency entry with JCK, in the test with PC15, with PC26, in the test on PC49, in the test with SC27B and in the test on TAB113 was “inactive” throughout. Also, the max response in the test with CRL-7250 was -1.31%; with KB-3-1 it was -7.87% and 0.265% and -1.24%. Also, the result in the test on HEK293 and with HaCat was inactive.

Take `CC1=NN=C(c2ccc(N)cc2)c2cc3c(cc2C1)OCO3`: the molecule was called inactive in the test with CRL-7250 and with KB-3-1. For the same molecule, the max response was 3.46% in the test with HEK293 and -15.7% in the test with HaCat.

For `O=S(=O)(F)Cc1ccccc1`, the call with CRL-7250 and in the test on HEK293 was inactive. For the same molecule, the max response with HaCat is -8.02%; in the test with KB-3-1, 3.23%.

For the molecule `CCCCCCCCCCCCCCCC[N+](C)(C)C`, the Potency with GB4 is 4.78 µM (active); in the test with ICS, 7.08 µM (active); with SC27B, 12.6 µM (active); in the test on TAB113, 8.91 µM (active); in the test with W2 it was 6.75 µM (active); with CRL-7250, 6.68 µM (active). Also, the Potency was 5.96 µM (active) with HEK293 and 2.11 µM (active) in the test on HaCat. In addition, the Potency entry with PC49 is “inactive”.

Take `CC[N+]1(CCOC(=O)C(O)(c2ccccc2)c2ccccc2)CCCCC1`: the Potency result with GB4, in the test on HB3, with ICS, in the test on JCK, in the test on N140 and in the test with P94_40 was “inactive” throughout. Moreover, the Potency entry in the test on PAD, in the test with PC15, in the test on PC26, in the test on PC49, in the test on SC27B and in the test on TAB113 was “inactive” in each case. Also, the Potency entry with W2 is “inactive”. The max response in the test on CRL-7250 is -4.52%; in the test on KB-3-1, 1.27%. The molecule was classed as inactive in the test with HEK293 and with HaCat.

In the case of `CC(C)(O)C(=O)Nc1ccc([N+](=O)[O-])c(C(F)(F)F)c1`, the max response was -26.4% in the test with CRL-7250, -21.8% in the test with HEK293, -2.45% with HaCat and -3.83% in the test on KB-3-1.

Turning to `CCc1c(C(=O)C(N)=O)c2c(OCC(=O)O)cccc2n1Cc1ccccc1`, the max response in the test on CRL-7250 was 2.27% and 4.29%; in the test on HEK293, -0.0349%; with HaCat it was -1.12% and -1.77%; in the test with KB-3-1, 9.54%. The call in the test on KB-3-1 was inactive.

As to `NC1=NC(=O)N2CC12` (configuration not stated), the results for the Potency with ICS, in the test with CRL-7250 and in the test on HEK293 were 11.2 µM (active), 11.8 µM (active) and 8.33 µM (active), respectively. For the same molecule, the Potency entry with JCK, in the test with N140, with PC15, in the test on PC49, with SC27B and in the test on TAB113 was “inactive” each time. For the same molecule, in the test on HaCat, the molecule was classed as inactive. Besides, the max response in the test with KB-3-1 was 6.64%.
